Experimental findings from PubChem BioAssay (NCI) are described below.

The nature of assay [1]: NCI Yeast Anticancer Drug Screen. Data for the rad50 strain (AID 155).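 Note: 0% = growth of vehicle-only cultures of the same strain.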 To be noted: S. cerevisiae rad50 strain growth inhibition, stronger effect = higher value. The gist of the method:
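A DNA repair-deficient yeast mutant serves as the test organism; compound-induced growth inhibition is calculated against vehicle-treated cells.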

A short description of assay [2]: NCI Yeast Anticancer Drug Screen. Data for the mec2-1 strain (AID 157). The settings on record: S. cerevisiae mec2-1 strain, stronger effect = higher value. The gist of the method: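 Using mec2-1 yeast: add compound, measure growth, express inhibition versus vehicle-treated cultures.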
Assay [3] is described as follows: NCI Yeast Anticancer Drug Screen. Data for the sgs1 mgt1 strain (AID 161).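 Note: 0% = growth of cultures given vehicle only.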 To be noted: S. cerevisiae sgs1 mgt1 strain, stronger effect = higher value. The gist of the method: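 This yeast growth screen uses a strain with defined DNA-repair lesions; compound-treated growth is compared with vehicle-treated growth.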
A short description of assay [4]: NCI Yeast Anticancer Drug Screen. Data for the cln2 rad14 strain (AID 165).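 Note: 0% = growth equal to vehicle treated cultures.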 To be noted: S. cerevisiae cln2 rad14 strain, stronger effect = higher value. The gist of the method: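 Yeast strain cln2 rad14, bearing defects in cell cycle control and DNA repair, serves as the test system; values reflect growth inhibition compared with vehicle.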
The nature of assay [5]: NCI Yeast Anticancer Drug Screen. Data for the bub3 strain (AID 167). To be noted: S. cerevisiae bub3 mutant strain, stronger effect = higher value. In a few lines: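 Inhibition values come from growth of compound-treated mutant yeast normalised to vehicle-treated controls.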
Assay [6] is described as follows: NCI Yeast Anticancer Drug Screen. Data for the mlh1 rad18 strain (AID 175). To be noted: S. cerevisiae mlh1 rad18 strain growth inhibition, stronger effect = higher value. In a few lines:
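Steps: expose repair-defective yeast to compound; measure growth; express inhibition against vehicle-treated controls.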

Setting [7] is: at 5.0 µM (retest, dose inferred, filed as 0.5).
[8] abbreviates: at 50.0 µM (retest, dose inferred, filed as 5.0).

About 79,000 compounds went through this panel and 15% of them were active in at least one assay; those are over-represented in the sample as a whole. A number with no mark means an inactive call. Calls of active or inactive are those of the source. Cut-off read from the data, not from the text of the source: active = growth inhibition above about 70%; inactive = the rest.

For the molecule `CCCCCCCCCCCCNC(=O)C[n+]1cccc(C(=O)Nc2ccccc2)c1`, the growth inhibition in assay [1] (setting [7]) is 99% (active); in assay [1] (setting [8]) it was 97% (active); in assay [1] (at 50.0 µM) it was 98.8% (active); in assay [2] (setting [7]), 100% (active); in assay [2] (setting [8]), 99% (active); in assay [2] (at 50.0 µM), 98.8% (active). Also, the growth inhibition in assay [3] (setting [7]) was 99% (active); in assay [3] (setting [8]), 98% (active); in assay [3] (at 50.0 µM) it was 99.5% (active); in assay [4] (setting [7]) it was 99% (active); in assay [4] (setting [8]), 98% (active); in assay [4] (at 50.0 µM) it was 98.6% (active). Also, the growth inhibition in assay [5] (setting [7]) was 99% (active); in assay [5] (setting [8]) it was 98% (active); in assay [5] (at 50.0 µM) it was 98.2% (active); in assay [6] (setting [7]), 99% (active); in assay [6] (setting [8]), 98% (active); in assay [6] (at 50.0 µM), 98.2% (active).

Turning to `CCCCCCCCCCCCCCCC[NH][Ge]([NH]CCCCCCCCCCCCCCCC)([NH]CCCCCCCCCCCCCCCC)[NH]CCCCCCCCCCCCCCCC`, the growth inhibition is 98% (active) in assay [1] (setting [7]); 96% (active) in assay [1] (setting [8]); 87.4% (active) in assay [1] (at 50.0 µM); 99% (active) in assay [2] (setting [7]); 97% (active) in assay [2] (setting [8]); 91.5% (active) in assay [2] (at 50.0 µM). Further, the growth inhibition in assay [3] (setting [7]) is 99% (active); in assay [3] (setting [8]), 96% (active); in assay [3] (at 50.0 µM) it was 90.2% (active); in assay [4] (setting [7]), 99% (active); in assay [4] (setting [8]), 96% (active); in assay [4] (at 50.0 µM) it was 89.2% (active). Further, the growth inhibition in assay [5] (setting [7]) is 99% (active); in assay [5] (setting [8]), 97% (active); in assay [5] (at 50.0 µM), 87.2% (active); in assay [6] (setting [7]) it was 98% (active); in assay [6] (setting [8]) it was 95% (active); in assay [6] (at 50.0 µM) it was 87.2% (active).

With `CC1/C(=N\O)CC(c2ccccc2)N(C)C1c1ccccc1` (stereo not given), the growth inhibition in assay [1] (setting [7]) was 96% (active); in assay [1] (setting [8]), 96% (active); in assay [1] (at 50.0 µM), 98.2% (active); in assay [2] (setting [7]), 96% (active); in assay [2] (setting [8]), 98% (active); in assay [2] (at 50.0 µM), 98.2% (active). Further, the growth inhibition in assay [3] (setting [7]) was 96% (active); in assay [3] (setting [8]), 97% (active); in assay [3] (at 50.0 µM), 97.7% (active); in assay [4] (setting [7]) it was 58%; in assay [4] (setting [8]), 78% (active); in assay [4] (at 50.0 µM), 83.5% (active). The growth inhibition in assay [5] (setting [7]) was 94% (active); in assay [5] (setting [8]) it was 96% (active); in assay [5] (at 50.0 µM), 98% (active); in assay [6] (setting [7]) it was 95% (active); in assay [6] (setting [8]) it was 97% (active); in assay [6] (at 50.0 µM), 97.7% (active).

As for `Cc1ccc2[nH]c3c(c2c1)CCC/C3=N/N=C(N)N`, the growth inhibition in assay [1] (setting [7]) is 26%; in assay [1] (setting [8]), 93% (active); in assay [1] (at 50.0 µM), 63%; in assay [2] (setting [7]) it was 14%; in assay [2] (setting [8]), 100% (active); in assay [2] (at 50.0 µM) it was 83% (active). In addition, the growth inhibition in assay [3] (setting [7]) was 24%; in assay [3] (setting [8]), 99% (active); in assay [3] (at 50.0 µM), 90.8% (active); in assay [4] (setting [7]), 22%; in assay [4] (setting [8]) it was 99% (active); in assay [4] (at 50.0 µM), 91% (active). Moreover, the growth inhibition in assay [5] (setting [7]) is 21%; in assay [5] (setting [8]), 99% (active); in assay [5] (at 50.0 µM), 89.2% (active); in assay [6] (setting [7]), 29%; in assay [6] (setting [8]), 97% (active); in assay [6] (at 50.0 µM), 90.8% (active).

`CCCCCCCCCCCCS(=O)(=O)CC(Br)C(=O)c1ccco1` (stereo not given): the growth inhibition in assay [1] (setting [7]) is 57%; in assay [1] (setting [8]) it was 96% (active); in assay [1] (at 50.0 µM) it was 94.2% (active); in assay [2] (setting [7]), 42%; in assay [2] (setting [8]) it was 97% (active); in assay [2] (at 50.0 µM), 96.9% (active). Also, the growth inhibition in assay [3] (setting [7]) is 67%; in assay [3] (setting [8]) it was 96% (active); in assay [3] (at 50.0 µM), 95.3% (active); in assay [4] (setting [7]), 12%; in assay [4] (setting [8]) it was 90% (active); in assay [4] (at 50.0 µM), 93.7% (active). The growth inhibition was 43% in assay [5] (setting [7]); 95% (active) in assay [5] (setting [8]); 95.1% (active) in assay [5] (at 50.0 µM); 68% in assay [6] (setting [7]); 93% (active) in assay [6] (setting [8]); 95.3% (active) in assay [6] (at 50.0 µM).

For `CC(NC(=O)OCc1ccccc1)C(=O)NC(C(=O)O)C(C)C` (stereo not given), the growth inhibition in assay [1] (setting [7]) was 29%; in assay [1] (setting [8]), 66%; in assay [1] (at 50.0 µM), 63.1%; in assay [2] (setting [7]), 22%; in assay [2] (setting [8]), 46%; in assay [2] (at 50.0 µM), 38%. Also, the growth inhibition was 27% in assay [3] (setting [7]); 65% in assay [3] (setting [8]); 60.6% in assay [3] (at 50.0 µM); 37% in assay [4] (setting [7]); 48% in assay [4] (setting [8]); 59.6% in assay [4] (at 50.0 µM). Besides, the growth inhibition in assay [5] (setting [7]) was 37%; in assay [5] (setting [8]), 84% (active); in assay [5] (at 50.0 µM) it was 34.9%; in assay [6] (setting [7]), 14%; in assay [6] (setting [8]), 86% (active); in assay [6] (at 50.0 µM) it was 74% (active).

Turning to `CN(C)C1C[C@@H](O[Si](C)(C)C(C)(C)C)C=C1S(=O)(=O)c1ccccc1` (stereo not given in full), the growth inhibition in assay [1] (setting [7]) is -16%; in assay [1] (setting [8]), 100% (active); in assay [1] (at 50.0 µM) it was 44.8%; in assay [2] (setting [7]), -4%; in assay [2] (setting [8]) it was 100% (active); in assay [2] (at 50.0 µM) it was 47.8%. The growth inhibition in assay [3] (setting [7]) was -18%; in assay [3] (setting [8]), 100% (active); in assay [3] (at 50.0 µM), 36.4%; in assay [4] (setting [7]), -14%; in assay [4] (setting [8]), 99% (active); in assay [4] (at 50.0 µM), 33.5%. The growth inhibition in assay [5] (setting [7]) is -14%; in assay [5] (setting [8]) it was 100% (active); in assay [5] (at 50.0 µM), 7.75%; in assay [6] (setting [7]) it was 4%; in assay [6] (setting [8]) it was 100% (active); in assay [6] (at 50.0 µM), 58%.

As to `CCCCCCCCCCCCNCc1ccc(O)c(OC)c1`, the growth inhibition is 95% (active) in assay [1] (setting [7]); 97% (active) in assay [1] (setting [8]); 97.3% (active) in assay [1] (at 50.0 µM); 97% (active) in assay [2] (setting [7]); 98% (active) in assay [2] (setting [8]); 97.4% (active) in assay [2] (at 50.0 µM). In addition, the growth inhibition in assay [3] (setting [7]) was 99% (active); in assay [3] (setting [8]), 97% (active); in assay [3] (at 50.0 µM) it was 44.1%; in assay [4] (setting [7]), 93% (active); in assay [4] (setting [8]), 97% (active); in assay [4] (at 50.0 µM), 95.7% (active). Moreover, the growth inhibition in assay [5] (setting [7]) is 96% (active); in assay [5] (setting [8]), 97% (active); in assay [5] (at 50.0 µM), 97.8% (active); in assay [6] (setting [7]) it was 98% (active); in assay [6] (setting [8]), 97% (active); in assay [6] (at 50.0 µM) it was 97.5% (active).

Turning to `CCOC(CCCl)OCC`, the growth inhibition was 0% in assay [1] (setting [7]); 2% in assay [1] (setting [8]); 7.35% in assay [1] (at 50.0 µM); 0% in assay [2] (setting [7]); 4% in assay [2] (setting [8]); 5.7% in assay [2] (at 50.0 µM). For the same molecule, the growth inhibition in assay [3] (setting [7]) was -1%; in assay [3] (setting [8]), 1%; in assay [3] (at 50.0 µM) it was -2.9%; in assay [4] (setting [7]), 0%; in assay [4] (setting [8]) it was -5%; in assay [4] (at 50.0 µM), 89.2% (active). Further, the growth inhibition in assay [5] (setting [7]) was 1%; in assay [5] (setting [8]), -3%; in assay [5] (at 50.0 µM), 2.35%; in assay [6] (setting [7]), 0%; in assay [6] (setting [8]), 3%; in assay [6] (at 50.0 µM), 13.3%.

Consider `COc1ccc([N+](=O)[O-])cc1NC(=O)Nc1ccc(C(=O)OCC(C)C)cc1`, for which the growth inhibition in assay [1] (setting [7]) was 11%; in assay [1] (setting [8]), 36%; in assay [1] (at 50.0 µM) it was 48.8%; in assay [2] (setting [7]), 3%; in assay [2] (setting [8]), 53%; in assay [2] (at 50.0 µM), 70.2% (active). The growth inhibition in assay [3] (setting [7]) was 3%; in assay [3] (setting [8]), 48%; in assay [3] (at 50.0 µM), 68.2%; in assay [4] (setting [7]) it was -10%; in assay [4] (setting [8]), 56%; in assay [4] (at 50.0 µM), 57%. Besides, the growth inhibition in assay [5] (setting [7]) is -5%; in assay [5] (setting [8]), 47%; in assay [5] (at 50.0 µM), 45.3%; in assay [6] (setting [7]) it was 13%; in assay [6] (setting [8]), 3%; in assay [6] (at 50.0 µM), 74.9% (active).
